Experimental data as given in PubChem BioAssay AID504554 (Johns Hopkins Ion Channel Center, 2011).
Activity calls are given as the source filed them.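 The calls were made as follows: active = peak TRPC4 channel inhibition over 30% at some tested dose, plus a fitted dose response curve; inactive = no inhibition at any dose, or no curve fitted.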

The molecules below were run against Short transient receptor potential channel 4 (Mus musculus) (UniProt Q9QUQ5) (assay: TRPC4 channel inhibition, specificity check, SAR follow-up, selectivity assay for TRPC6 selective inhibitor project, cell-based, HEK293 TRPC4/mu-opioid, concentration-response (AID 504554)). Conditions: DAMGO-evoked Fluo-4 calcium ratio; series mostly up to 6.67 µM; fluorescence ratio, lower = inhibition: at the top concentration.
Chain of Short transient receptor potential channel 4 (Mus musculus) (Q9QUQ5 whole entry, looked up): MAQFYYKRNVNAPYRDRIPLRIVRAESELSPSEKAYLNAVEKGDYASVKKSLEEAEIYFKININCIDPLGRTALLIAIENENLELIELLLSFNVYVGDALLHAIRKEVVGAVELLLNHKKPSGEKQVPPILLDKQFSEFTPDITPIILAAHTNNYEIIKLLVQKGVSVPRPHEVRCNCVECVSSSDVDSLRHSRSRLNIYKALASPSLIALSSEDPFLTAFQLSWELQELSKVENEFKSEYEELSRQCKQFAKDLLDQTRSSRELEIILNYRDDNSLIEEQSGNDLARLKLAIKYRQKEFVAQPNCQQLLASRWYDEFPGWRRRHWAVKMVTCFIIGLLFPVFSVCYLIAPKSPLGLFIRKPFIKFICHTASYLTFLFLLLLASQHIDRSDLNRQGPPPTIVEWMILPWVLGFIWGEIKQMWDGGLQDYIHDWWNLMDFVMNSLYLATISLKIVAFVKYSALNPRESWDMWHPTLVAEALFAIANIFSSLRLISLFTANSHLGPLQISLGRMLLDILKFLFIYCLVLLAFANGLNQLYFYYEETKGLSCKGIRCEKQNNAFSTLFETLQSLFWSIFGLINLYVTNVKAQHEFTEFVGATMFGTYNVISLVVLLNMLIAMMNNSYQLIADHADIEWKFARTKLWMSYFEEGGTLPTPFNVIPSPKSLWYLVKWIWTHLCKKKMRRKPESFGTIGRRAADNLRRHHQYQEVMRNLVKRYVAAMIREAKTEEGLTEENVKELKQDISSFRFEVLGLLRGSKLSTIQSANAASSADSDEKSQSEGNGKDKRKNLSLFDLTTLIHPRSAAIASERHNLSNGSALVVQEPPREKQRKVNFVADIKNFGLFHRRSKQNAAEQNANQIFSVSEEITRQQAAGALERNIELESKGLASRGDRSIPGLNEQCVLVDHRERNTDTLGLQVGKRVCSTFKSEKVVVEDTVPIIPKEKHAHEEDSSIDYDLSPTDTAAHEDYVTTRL

Fluorescence ratio, lower = inhibition, inactive:
CCOc1ccc(CNc2ccc3c(c2)ncn3-c2ccccc2)cc1 52.6
CC(C)(C)n1cnc2cc(NC(=O)c3ccc(Cl)cc3)ccc21 50.5
CC(C)(C)n1cnc2cc(NCc3ccco3)ccc21 57.3
CC(C)(C)n1cnc2cc(NCc3cccs3)ccc21 49
CC(C)c1ccc(CNc2ccc3c(c2)ncn3C(C)(C)C)cc1 38.7
CCOc1ccc(CNc2ccc3c(c2)ncn3C(C)(C)C)cc1 44.9
CCc1ccc(CNc2ccc3c(c2)ncn3C(C)(C)C)cc1 40.6
COc1ccc(CNc2ccc3c(c2)ncn3C(C)(C)C)c(OC)c1 52.9
CCC(=O)Nc1ccc2c(c1)ncn2C(C)(C)C 54.4
CC(=O)Nc1ccc2c(c1)ncn2C(C)(C)C 52.3
CC(C)(C)n1cnc2cc(NCc3ccccc3Cl)ccc21 38.5
CC(C)(C)n1cnc2cc(NC(=O)c3cccs3)ccc21 55.2
CC(C)(C)n1cnc2cc(NCc3cccc4ccccc34)ccc21 38.9
CC(C)(C)n1cnc2cc(NCc3ccccc3O)ccc21 50.7
CC(C)(C)n1cnc2cc(NCc3ccc(Cl)cc3Cl)ccc21 39.5
CCN(CC)c1ccc(CNc2ccc3c(c2)ncn3C(C)(C)C)cc1 53.8
COc1cccc(CNc2ccc3c(c2)ncn3C)c1OC 53.2
COc1ccc(OC)c(CNc2ccc3c(c2)ncn3C(C)(C)C)c1 42.2
Cc1ccc(CNc2ccc3c(c2)ncn3C(C)(C)C)cc1 41.2
COc1ccccc1CNc1ccc2c(c1)ncn2C(C)(C)C 44.4
COc1ccc(CNc2ccc3c(c2)ncn3C(C)(C)C)cc1OC 50
COc1ccc(CNc2ccc3c(c2)ncn3C(C)(C)C)cc1 51.1
CC(C)(C)n1cnc2cc(NCc3ccc(Br)cc3)ccc21 49.4
CCOc1ccc(CNc2ccc3c(c2)ncn3C)cc1 54.2
CC(C)(C)n1cnc2cc(NCc3cccc(Br)c3)ccc21 47.9
COc1ccc(CNc2ccc3c(c2)ncn3-c2ccccc2)cc1 47
CC(C)(C)n1cnc2cc(NC(=O)c3ccccc3)ccc21 48.3
COc1cc(C(=O)Nc2ccc3c(c2)ncn3C(C)(C)C)cc(OC)c1OC 58.2
CCOc1ccccc1CNc1ccc2c(c1)ncn2C(C)(C)C 40.9
CCCC(=O)Nc1ccc2c(c1)ncn2C(C)(C)C 55.1

outcome, inactive:
COc1cccc(CNc2ccc3c(c2)ncn3C(C)(C)C)c1OC
CN(C)c1ccc(CNc2ccc3c(c2)ncn3C(C)(C)C)cc1
